Pf growth 96h – inhibits malaria parasite growth, 96 h | Potency, µM (titrated, usually from 28.7 µM), actives largely listed as inhibitors | P. falciparum luciferase reporter growth, 96 h | hit rate 6.9% among 320,000
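Compounds incubated with erythrocytes infected by luciferase-expressing P. falciparum (2% hematocrit, 0.05% parasitemia final) for 96 hours, 37 C in 5% CO2. Growth inhibition scored as decreased luciferase luminescence.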
Sm TGR inh – inhibitors of Schistosoma mansoni thioredoxin glutathione reductase | Q962Y6 | hit rate 3% among 360,000 | Potency, µM (titrated, usually from 114 µM), actives largely listed as inhibitors | AID 485364 | purified TGR, DTNB reduction, TNB absorbance 405 nm; note: nearly all actives have a fitted effect of over 60% in size
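First, TGR (20 nM dispensed) and NADPH were mixed with compound. Second, a 15 min room-temperature incubation followed. Third, further NADPH and then DTNB were added to start the reaction. Finally, TNB absorbance was monitored kinetically.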
AmpC inh detg – AmpC beta-lactamase inhibition with detergent present | AmpC hydrolysis of nitrocefin, absorbance 480 nm, 0.01% Triton | Potency, µM (titrated, usually from 114 µM), usual class: inhibitors | AID 485294 | hit rate 0.041% among 370,000 | P00811; note: nearly all actives have a fitted effect of over 25% in size
Target sequence (P00811 whole entry, looked up): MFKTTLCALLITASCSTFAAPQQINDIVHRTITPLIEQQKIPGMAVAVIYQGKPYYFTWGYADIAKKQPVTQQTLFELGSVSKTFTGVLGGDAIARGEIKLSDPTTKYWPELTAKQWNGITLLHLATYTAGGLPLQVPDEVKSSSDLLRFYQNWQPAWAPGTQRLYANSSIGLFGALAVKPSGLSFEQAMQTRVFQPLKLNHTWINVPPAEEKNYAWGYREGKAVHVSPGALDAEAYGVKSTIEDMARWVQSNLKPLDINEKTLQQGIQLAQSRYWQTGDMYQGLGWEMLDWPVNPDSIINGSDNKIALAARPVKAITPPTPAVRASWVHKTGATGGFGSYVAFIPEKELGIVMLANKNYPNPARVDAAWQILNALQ
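20 mM phosphate pH 7.0 + 0.01% (detergent screen) or 0.0001% Triton X-100; 5.3 nM AmpC reagent; cpd preinc 15 min RT; nitrocefin (800 uM stock) to start; A480 q20 s × 4 min; Activity was normalised to no-enzyme and no-compound control wells.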
Pf growth 48h – P. falciparum growth inhibition at 48 hours (one generation) | P. falciparum luciferase growth in erythrocytes, 48 h | Potency, µM (top dose mostly 28.7 µM), hits mostly inhibitors | hit rate 5.9% among 310,000 | AID 504832
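Luminescence readout; reporter = integrated firefly luciferase in P. falciparum. RBC culture at 2% hematocrit, 0.1% parasitemia final, 37 C/5% CO2; decreased signal taken as growth inhibition.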
AmpC no deterg – blocks E. coli AmpC beta-lactamase in detergent-free assay; P00811; AmpC nitrocefin hydrolysis, absorbance 480 nm, 0.0001% Triton; Potency, µM (series often up to 57.1 µM), most hits filed as inhibitors; hit rate 0.52% among 330,000; note: nearly all actives have a fitted effect of over 20% in size
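20 mM phosphate pH 7.0 + 0.01% (detergent screen) or 0.0001% Triton X-100; 5.3 nM AmpC reagent; cpd preinc 15 min RT; nitrocefin (800 uM stock) to start; A480 q20 s × 4 min; Activity was normalised to no-enzyme and no-compound control wells.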
SARS PLP yeast – inhibitors of SARS-CoV papain-like protease in yeast; Potency, µM (highest dose often 32.9 µM), actives largely listed as activators; S. cerevisiae expressing SARS-CoV PLpro, growth rescue; AID 485353; hit rate 0.19% among 330,000; calls by dose curve; note: nearly all actives have a fitted effect of over 55% in size
Numbers stand for hits; n = inactive; u = inconclusive; x = no result given. Most compounds without a hit are left out; they make up all but 12% or so of the library. Unless noted, calls come from the whole dose curve; as a rule, active = well fitted curve in the direction sought with a large enough effect; inconclusive = small, poorly fitted or top-dose-only effect, or another doubt; inactive = no such curve, though single readings can be large; an effect the other way counts as inactive or inconclusive.

SMILES	Pf growth 96h	Sm TGR inh	AmpC inh detg	Pf growth 48h	AmpC no deterg	SARS PLP yeast
CCc1ccc(Nc2n[n+](-c3ccccc3)c(-c3ccc(OC)c(Br)c3)s2)cc1	4.7µM	n	n	n	n	n
Cc1c(C(=O)Nc2ccc(S(=O)(=O)N(C)C3CCN(C)CC3)cc2)oc2c(Cl)cccc12	2.6µM	n	u	2.9µM	n	x
COc1ccccc1Cn1c(=S)[nH]c2cc(C(=O)NCc3cccnc3)ccc2c1=O	8.3µM	n	n	u	n	n
CN1CCN(C(=O)c2ccccc2NC(=O)c2ccccc2Br)CC1	n	n	n	n	n	n
CC(C)(C)OC(=O)[C@H](Cc1ccccc1)NC(=O)c1nc[nH]c1C(=O)NC1CCN(C(=O)OC(C)(C)C)CC1	3.3µM	n	n	4.7µM	n	n
CCN(CC)S(=O)(=O)c1ccc(N2CCOCC2)c(NS(=O)(=O)c2ccc(C(C)C)cc2)c1	1.47µM	n	n	2.94µM	n	n
NC(=O)c1ncn(C2OC(CO)C(O)C2O)c1N (stereo not drawn)	u	x	x	n	x	x
Cc1cccc(CNC(=O)c2ccc3nc(-c4ccccc4)c(-c4ccccc4)nc3c2)c1	x	n	n	x	x	x
CC1CCCN(Cc2nc(Cc3ccccc3Cl)no2)C1 (stereo not drawn)	u	n	n	n	n	n
CCc1ccc(NC(=O)CCc2c(C)nn(-c3ccc(N4CCCC4)nn3)c2C)cc1	x	n	n	x	x	x
O=C(NC(=S)Nc1ccc2c(c1)OCCO2)c1ccc(F)cc1Cl	n	u	79µM	n	n	n
CC(C)(C)C(=O)Nc1ccc(S(=O)(=O)N2CCC(c3nc4ccccc4[nH]3)CC2)cc1	8.28µM	n	n	13.1µM	n	n
CCN(CC)c1ccc(NC(=O)COc2ccccc2C#N)cc1S(=O)(=O)Nc1ccccc1OC	9.3µM	n	n	1.7µM	n	n
C=CCN(c1ccc(C(=O)NC(C)C)cc1)S(C)(=O)=O	x	n	n	n	n	n
N#C/C(=C\C1=C(N2CCOCC2)C(=C/c2cccc([N+](=O)[O-])c2)/CC1)C(=O)Nc1ccccc1F	9.3µM	n	n	u	n	n
COc1ccc(NC(=O)C(C)Sc2nnc3c4c(nc(-c5ccc(OC)cc5)n23)CC(C)(C)OC4)cc1 (stereo not drawn)	u	n	n	2.9µM	n	n
CC(CC(=O)NNC(=O)c1cccc(Cl)c1)c1ccccc1 (stereo not drawn)	n	n	n	n	n	n
CCN(CC)C(=O)c1sc2nc(-c3cccs3)cc(-c3ccc(Cl)cc3)c2c1N	7.4µM	n	n	u	n	n
CC1CCN(C(=O)c2[nH]cnc2C(=O)Nc2nccs2)CC1	n	28µM	n	n	n	n
Cc1ccc(C)c(N2CCN(C(=O)c3cc4cc5ccc(C)cc5nc4s3)CC2)c1	x	n	n	x	x	x
CCN(CC)S(=O)(=O)c1cccc(NC(=O)/C=C/c2ccc([N+](=O)[O-])cc2)c1	u	n	u	n	n	n
COc1cc(O)c(C(CCN2CCCCC2)c2cc(OC)c(OC)c(OC)c2)c(OC)c1 (stereo not drawn)	1.9µM	n	n	0.74µM	n	n
COc1cccc(N(C(=O)Cn2nnc(-c3cccs3)n2)C(C(=O)NC2CCCCC2)c2ccncc2)c1 (stereo not drawn)	u	n	n	n	n	n
Cc1cc(C)c(C(=O)N(CCN(C)C)CC2CCCN(Cc3ccccc3F)C2)o1 (stereo not drawn)	u	n	n	12µM	n	n
Cc1cc(S(=O)(=O)N2CCN(c3c(C)cccc3C)CC2)ccc1F	x	n	n	u	n	n
O=C(Nc1ccc(Oc2ccc(C(F)(F)F)cn2)c(Cl)c1)C1CC1	11.7µM	n	n	u	n	n
COc1ccc(S(=O)(=O)N2CCC(C(=O)Nc3cccc(C(C)=O)c3)CC2)cc1	u	n	u	11.7µM	n	n
CNC(=O)c1ccc(Nc2nnc(-c3ccc(C)c(S(=O)(=O)NC(C)(C)C)c3)c3ccccc23)cc1	x	n	n	x	x	x
Cc1nc(=O)c(-c2ccccc2)c(C)n1-c1ccc(S(N)(=O)=O)cc1	x	n	n	n	n	n
Cn1c2c(c3ccccc31)CCSC2=O	n	n	n	n	n	n

Screens (PubChem)
